In the supplement of paper PMC11732987, “Enantioselective OTUD7B fragment discovery through chemoproteomics screening and high-throughput optimisation” (Communications Chemistry, 2025):
Unmarked numbers belong to inactive results.

Assays:
Test in all cases: log2 ratio of Biotin-Ahx-Ub-VS probe labelling (fragment/DMSO); higher = less target engagement (more negative = stronger competition), active = hit call of the paper (q ≤ 0.05, log2 ratio ≤ -1)
Settings in all cases: compound concentration: 200 uM; treatment time: 3 h
OTUD6B = target: T1, OTUD6B (UniProt Q8N6M0)
T1 sequence (whole entry): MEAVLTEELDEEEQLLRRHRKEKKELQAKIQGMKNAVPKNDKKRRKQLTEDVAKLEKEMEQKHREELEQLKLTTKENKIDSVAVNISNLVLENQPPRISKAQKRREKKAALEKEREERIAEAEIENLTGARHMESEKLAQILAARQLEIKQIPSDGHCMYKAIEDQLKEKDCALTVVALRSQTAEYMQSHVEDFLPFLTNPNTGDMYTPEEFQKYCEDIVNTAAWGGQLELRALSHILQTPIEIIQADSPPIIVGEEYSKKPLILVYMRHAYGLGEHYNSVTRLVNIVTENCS
In short: (§1)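 Labelled DUBs were enriched with NeutrAvidin, digested with LysC and trypsin, and run by diaPASEF LC-MS/MS. The labelling used Biotin-Ahx-Ub-VS at 0.5 µM final for 1 h on HEK293T lysate (495 µg per sample) previously treated in triplicate with fragment at 200 µM or vehicle for 3 h. Values are average log2 fragment/vehicle ratios by unpaired t-test on global-median-normalised Spectronaut quantities of proteins with ≥2 unique peptides.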

OTUD7B = target: T2, OTUD7B (UniProt Q6GQQ9)
T2 sequence (whole entry): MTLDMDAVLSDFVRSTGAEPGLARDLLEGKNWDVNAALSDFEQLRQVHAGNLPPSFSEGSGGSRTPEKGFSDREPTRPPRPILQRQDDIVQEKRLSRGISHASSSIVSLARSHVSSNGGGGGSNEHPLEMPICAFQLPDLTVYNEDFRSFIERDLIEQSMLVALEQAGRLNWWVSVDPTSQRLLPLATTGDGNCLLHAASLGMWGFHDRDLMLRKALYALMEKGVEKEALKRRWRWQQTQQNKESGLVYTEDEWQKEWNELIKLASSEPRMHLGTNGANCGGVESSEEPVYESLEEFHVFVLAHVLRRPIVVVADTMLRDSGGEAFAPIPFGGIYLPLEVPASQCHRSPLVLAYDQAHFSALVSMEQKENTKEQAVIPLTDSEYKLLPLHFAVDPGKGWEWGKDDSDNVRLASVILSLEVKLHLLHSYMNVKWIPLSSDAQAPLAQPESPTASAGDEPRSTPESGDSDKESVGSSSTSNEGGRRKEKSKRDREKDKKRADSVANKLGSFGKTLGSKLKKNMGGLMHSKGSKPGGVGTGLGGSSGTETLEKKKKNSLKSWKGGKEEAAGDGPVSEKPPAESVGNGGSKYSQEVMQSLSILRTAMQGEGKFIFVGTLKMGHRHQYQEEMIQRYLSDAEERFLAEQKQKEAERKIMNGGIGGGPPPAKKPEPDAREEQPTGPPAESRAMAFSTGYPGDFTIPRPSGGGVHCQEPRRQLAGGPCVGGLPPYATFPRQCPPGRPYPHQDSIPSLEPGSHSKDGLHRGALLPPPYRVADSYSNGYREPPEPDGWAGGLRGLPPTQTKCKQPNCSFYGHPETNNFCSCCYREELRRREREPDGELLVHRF
In short: as §1

PRPF8 = PRPF8 (UniProt Q6P2Q9)
In short: as §1

PSMD7 = target: T3, PSMD7 (UniProt P51665)
T3 sequence (whole entry): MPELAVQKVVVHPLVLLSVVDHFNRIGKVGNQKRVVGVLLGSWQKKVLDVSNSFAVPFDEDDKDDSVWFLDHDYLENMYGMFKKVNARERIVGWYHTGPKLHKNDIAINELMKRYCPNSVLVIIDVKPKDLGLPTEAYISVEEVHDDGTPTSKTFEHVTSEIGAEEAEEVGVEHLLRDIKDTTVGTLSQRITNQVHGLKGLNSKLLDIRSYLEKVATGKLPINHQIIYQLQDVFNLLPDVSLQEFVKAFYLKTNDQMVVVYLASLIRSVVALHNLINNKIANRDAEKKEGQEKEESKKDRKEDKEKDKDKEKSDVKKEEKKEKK
In short: as §1

UCHL1 = UCHL1 (UniProt P09936)
In short: as §1

UCHL3 = target: T4, UCHL3 (UniProt P15374)
T4 sequence (whole entry): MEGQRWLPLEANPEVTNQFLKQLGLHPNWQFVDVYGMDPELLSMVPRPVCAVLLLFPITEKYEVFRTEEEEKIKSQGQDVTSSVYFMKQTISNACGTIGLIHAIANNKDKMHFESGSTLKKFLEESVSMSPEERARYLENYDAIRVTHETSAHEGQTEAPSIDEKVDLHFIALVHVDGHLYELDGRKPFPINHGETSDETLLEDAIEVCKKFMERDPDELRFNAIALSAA
In short: as §1

UCHL5 = target: T5, UCHL5 (UniProt Q9Y5K5)
T5 sequence (whole entry): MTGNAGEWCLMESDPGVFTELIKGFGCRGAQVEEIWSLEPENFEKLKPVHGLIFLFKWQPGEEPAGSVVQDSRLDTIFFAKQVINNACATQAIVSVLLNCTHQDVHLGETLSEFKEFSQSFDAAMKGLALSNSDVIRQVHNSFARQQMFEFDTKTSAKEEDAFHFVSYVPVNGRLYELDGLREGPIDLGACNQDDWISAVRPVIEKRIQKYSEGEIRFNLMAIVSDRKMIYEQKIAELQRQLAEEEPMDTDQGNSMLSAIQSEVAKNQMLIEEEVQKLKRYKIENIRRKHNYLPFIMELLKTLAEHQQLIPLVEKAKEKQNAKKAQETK
In short: as §1

USP10 = USP10 (UniProt Q14694)
In short: as §1

USP15 = target: T6, USP15 (UniProt Q9Y4E8)
T6 sequence (whole entry): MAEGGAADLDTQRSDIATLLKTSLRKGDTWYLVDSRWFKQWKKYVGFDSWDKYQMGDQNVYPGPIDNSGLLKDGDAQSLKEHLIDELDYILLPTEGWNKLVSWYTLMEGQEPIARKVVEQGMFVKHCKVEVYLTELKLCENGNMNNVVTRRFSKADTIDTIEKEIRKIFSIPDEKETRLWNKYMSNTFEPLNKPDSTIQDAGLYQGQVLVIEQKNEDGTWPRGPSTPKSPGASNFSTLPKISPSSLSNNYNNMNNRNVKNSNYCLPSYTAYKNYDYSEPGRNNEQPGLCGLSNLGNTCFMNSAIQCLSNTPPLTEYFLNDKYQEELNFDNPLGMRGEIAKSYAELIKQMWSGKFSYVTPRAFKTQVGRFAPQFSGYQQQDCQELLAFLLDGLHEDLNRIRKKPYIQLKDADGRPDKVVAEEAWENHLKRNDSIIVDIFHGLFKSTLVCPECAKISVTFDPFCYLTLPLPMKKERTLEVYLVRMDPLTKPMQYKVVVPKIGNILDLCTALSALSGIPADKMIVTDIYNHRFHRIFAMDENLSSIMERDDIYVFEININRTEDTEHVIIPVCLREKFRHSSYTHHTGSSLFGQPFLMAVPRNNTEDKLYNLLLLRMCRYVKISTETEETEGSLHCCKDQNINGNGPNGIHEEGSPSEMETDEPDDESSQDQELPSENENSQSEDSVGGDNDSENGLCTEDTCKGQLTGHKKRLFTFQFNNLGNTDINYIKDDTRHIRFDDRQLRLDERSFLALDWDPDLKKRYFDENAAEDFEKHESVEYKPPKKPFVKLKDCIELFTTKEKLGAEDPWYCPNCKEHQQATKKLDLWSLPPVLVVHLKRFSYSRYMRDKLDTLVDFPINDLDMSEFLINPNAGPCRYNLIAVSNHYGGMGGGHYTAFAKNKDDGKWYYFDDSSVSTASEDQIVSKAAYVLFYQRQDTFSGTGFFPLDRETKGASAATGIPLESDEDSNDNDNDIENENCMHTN
In short: as §1

Chain of UCHL1 (P09936 whole entry, looked up): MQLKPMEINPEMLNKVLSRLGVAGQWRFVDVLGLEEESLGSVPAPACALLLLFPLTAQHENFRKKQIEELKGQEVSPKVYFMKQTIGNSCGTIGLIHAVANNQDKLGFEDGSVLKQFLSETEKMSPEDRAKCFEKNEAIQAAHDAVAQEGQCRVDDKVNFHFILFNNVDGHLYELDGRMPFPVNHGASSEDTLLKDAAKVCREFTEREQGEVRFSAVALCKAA
Chain of USP10 (Q14694 whole entry): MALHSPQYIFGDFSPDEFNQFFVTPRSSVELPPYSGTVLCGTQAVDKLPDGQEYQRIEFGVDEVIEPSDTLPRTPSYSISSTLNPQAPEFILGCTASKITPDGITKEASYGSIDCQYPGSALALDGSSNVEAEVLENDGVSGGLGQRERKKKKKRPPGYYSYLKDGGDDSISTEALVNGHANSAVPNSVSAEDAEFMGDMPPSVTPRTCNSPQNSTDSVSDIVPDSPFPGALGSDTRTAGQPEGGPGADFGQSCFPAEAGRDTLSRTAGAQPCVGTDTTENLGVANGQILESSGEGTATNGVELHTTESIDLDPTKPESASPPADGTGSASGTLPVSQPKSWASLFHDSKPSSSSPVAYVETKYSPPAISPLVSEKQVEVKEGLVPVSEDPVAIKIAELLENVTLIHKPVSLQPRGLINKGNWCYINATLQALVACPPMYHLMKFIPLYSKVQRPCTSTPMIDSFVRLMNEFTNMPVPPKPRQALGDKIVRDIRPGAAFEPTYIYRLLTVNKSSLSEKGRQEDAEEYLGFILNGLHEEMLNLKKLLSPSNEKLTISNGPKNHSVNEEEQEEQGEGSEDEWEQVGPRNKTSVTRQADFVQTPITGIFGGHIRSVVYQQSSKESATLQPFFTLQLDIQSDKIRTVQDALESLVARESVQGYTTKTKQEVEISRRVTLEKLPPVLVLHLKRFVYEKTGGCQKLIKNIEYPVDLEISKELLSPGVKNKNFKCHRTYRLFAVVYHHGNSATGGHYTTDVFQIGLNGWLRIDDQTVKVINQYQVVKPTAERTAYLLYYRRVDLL

N#Cc1ccccc1N1CCN(C(=O)CCl)CC1
log2 ratio of Biotin-Ahx-Ub-VS probe labelling (OTUD6B): -0.533
log2 ratio of Biotin-Ahx-Ub-VS probe labelling (OTUD7B): -0.626
log2 ratio of Biotin-Ahx-Ub-VS probe labelling (PRPF8): -0.322
log2 ratio of Biotin-Ahx-Ub-VS probe labelling (PSMD7): -0.0914
log2 ratio of Biotin-Ahx-Ub-VS probe labelling (UCHL1): -2.04 (active)
log2 ratio of Biotin-Ahx-Ub-VS probe labelling (UCHL3): -0.341
log2 ratio of Biotin-Ahx-Ub-VS probe labelling (UCHL5): -0.894
log2 ratio of Biotin-Ahx-Ub-VS probe labelling (USP10): -0.051
log2 ratio of Biotin-Ahx-Ub-VS probe labelling (USP15): -0.781
